Experimental data as given in PubChem BioAssay AID1851 (National Center for Advancing Translational Sciences (NCATS), 2009).
Values joined by “and” are separate entries in the source; they are usually repeats but may differ in a detail not shown here. Equal entries are not always repeated. The whole screen tested about 16,000 compounds, of which about 5,700 (36%) were called active. Not shown: some 24% with an inconclusive outcome. Some of the results follow. A number with no mark means an inactive call. Calls come from the whole dose curve; as a rule, active = well fitted curve in the direction sought with a large enough effect; inconclusive = small, poorly fitted or top-dose-only effect, or effect the other way; inactive = no such curve, though single readings can be large or run the other way.

Target: Cytochrome P450 1A2 (Homo sapiens) (UniProt P05177)
Sequence (P05177 whole entry, looked up): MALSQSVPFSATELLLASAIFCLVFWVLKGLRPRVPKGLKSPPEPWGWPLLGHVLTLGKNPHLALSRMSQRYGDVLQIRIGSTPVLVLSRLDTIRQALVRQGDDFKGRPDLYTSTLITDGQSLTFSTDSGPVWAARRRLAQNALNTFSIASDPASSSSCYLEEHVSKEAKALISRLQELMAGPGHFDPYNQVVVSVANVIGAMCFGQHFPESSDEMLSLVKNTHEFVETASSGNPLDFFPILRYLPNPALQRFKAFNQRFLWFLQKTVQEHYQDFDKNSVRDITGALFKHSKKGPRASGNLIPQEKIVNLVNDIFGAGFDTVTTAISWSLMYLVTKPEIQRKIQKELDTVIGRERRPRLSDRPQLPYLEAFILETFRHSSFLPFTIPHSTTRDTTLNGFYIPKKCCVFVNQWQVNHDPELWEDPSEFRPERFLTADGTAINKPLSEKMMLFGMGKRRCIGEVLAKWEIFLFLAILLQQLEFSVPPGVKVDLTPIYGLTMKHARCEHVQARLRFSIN
Test: Cytochrome panel assay with activity outcomes
Details: recombinant CYP, pro-luciferin dealkylation, luminescence, p450-cyp1a2; series mostly up to 57.1 µM; activity, negative = inhibition: at the top concentration
% is set by controls: 0 for no effect and ±100 for the full control effect.

| SMILES | AC50 | activity, negative = inhibition |
| --- | --- | --- |
| CCCSc1cc(N2CCCC2)nc(-c2ccccc2)n1 | 0.631 µM (active) |  |
| CCCN(CCC)CCc1cccc2c1CC(=O)N2 |  | -4.15% |
| COc1ccc(O[C@H]2C=C[C@@H](c3ccccc3)O[C@H]2COC(=O)CC/C(C)=N\O[C@@H](C)c2cn([C@H]3COC[C@H]3O)nn2)cc1 |  | -4.14% [at 11.4 µM] |
| O=C(Nc1cccc2nsnc12)c1ccc(-c2cccc(Cl)c2)o1 | 2 µM (active) |  |
| CCCC1CCC(c2ccc(C(N)=O)cc2)CC1 (stereo not given) |  | 8.51% |
| COC(=O)c1ccc(C23CC2(C(NP(=O)(c2ccccc2)c2ccccc2)c2ccccc2)C3)cc1 (stereo not given) | 15.8 µM (active) |  |
| O=C(OCc1ccccn1)c1ccc(COc2ccccc2Cl)o1 | 7.08 µM (active) |  |
| Cc1ccc(CC(=O)N2CC(C)OC(C)C2)cc1 (stereo not given) |  | 9.16% |
| CN(C)c1nc(-c2ccccc2C(F)(F)F)nc2ccccc12 | 0.251 µM (active) |  |
| CC(=O)Nc1ccc(Nc2ncnc3c2cnn3-c2ccccc2)cc1 |  | -19% |
| Cc1ccc(S(=O)(=O)NCC2CCC(C(=O)O)CC2)cc1 (stereo not given) |  | 0.756% |
| O=C(CC(c1ccccc1)c1ccccc1)NCC1CCCO1 (stereo not given) |  | 0.353% |
| Cc1ccccc1-c1nccc(NCc2cccnc2)n1 | 0.2 µM (active) |  |
| Cn1c(-c2ccccc2)cnc1N | 17.8 µM (active) |  |
| CC(=O)OC[C@@H]1O[C@@H](O/N=C2/C[C@@H](O)[C@@H](O)[C@@H]3[C@@H]4C(=O)N([C@@H](C)c5ccccc5)C(=O)[C@H]4CC[C@@H]23)[C@H](OC(C)=O)[C@H](OC(C)=O)[C@@H]1OC(C)=O |  | 4.64% [at 11.4 µM] |
| CCSc1ncnc2c1sc1nc(-c3ccco3)c3c(c12)CC(C)(C)OC3 | inactive |  |
| O=C(NCCN1CCOCC1)c1nn2c(c1Cl)NC(c1ccccc1)CC2C(F)(F)F (stereo not given) |  | 0.473% |
| Cc1c(N2CCCC2)cc2c(c1NC(=O)c1ccccc1Cl)C(C)(C)CC2(C)C |  | -13.1% [at 2.29 µM] |
| O=S(=O)(NCCNC/C=C\c1ccc(Br)cc1)c1cccc2cnccc12 | 2 µM (active) |  |
| c1ccc([P+](CC[P+](c2ccccc2)(c2ccccc2)c2ccccc2)(c2ccccc2)c2ccccc2)cc1 |  | -7.8% [at 11.4 µM] |
| CC(=O)OC[C@H]1O[C@@H](O/N=C(\C)CCN2CCc3nc(-c4ccccc4)c(-c4ccccc4)cc3C2)[C@H](OC(C)=O)[C@@H](OC(C)=O)[C@H]1OC(C)=O |  | -0.893% [at 11.4 µM] |
| CC(C)NC(=O)CC(=O)N/N=C/c1ccc(F)cc1 | 15.8 µM (active) |  |
| O=C(COC(=O)c1cccnc1Nc1cccc(C(F)(F)F)c1)NCc1ccc2c(c1)OCO2 | 3.55 µM (active) |  |
| O=C(c1ccncc1)N1CCC2(CC1)CN(c1cccc(-c3ccccc3)c1)C2 | 15.8 µM (active) |  |
| CCCCC[C@H](CC(=O)NO)C(=O)N[C@@H](C(=O)N1CCC[C@H]1CO)C(C)C |  | -5.78% |
| Cc1[nH]n(C(C)(C)C)c(=O)c1Sc1ccc(Cl)cc1 |  | -0.437% |
| CN1C(=O)C(CC(N)=O)N(NC(=O)c2ccc(Cl)cc2)C1=S (stereo not given) |  | -4.34% |
| COc1ccc(C(=O)N2CCC3(CCN(Cc4ccccc4OC)CC3)CC2)cc1 |  | 2.02% |

| SMILES | AC50 | activity, negative = inhibition |
| --- | --- | --- |
| COC(=O)c1ccc(CSc2nc3cc(Cl)ccc3s2)o1 | 2 µM (active) |  |
| CNC(=O)[C@@H]1O[C@@H](n2cnc3c(NCc4cccc(I)c4)ncnc32)[C@H](O)[C@@H]1O |  | -16.4% |
| Fc1ccc(Nc2ccnc(-c3ccccc3C(F)(F)F)n2)cc1 | 2 µM (active) |  |
| COc1cccc(-c2cc(NCc3ccccc3OC)ncn2)c1 | 1.26 µM (active) |  |
| COc1ccc(CNc2ncncc2-c2cccc(NS(C)(=O)=O)c2)c(OC)c1 | 15.8 µM (active) |  |
| CN(C)CCNC(=O)C1CCCNC1=O (stereo not given) |  | 0.683% |
| O=c1cnc2cnc(Oc3cccc(Cl)c3)nc2n1C1CC1 | 2.51 µM (active) |  |
| Cc1ccc(OC(=O)c2cccc(C(=O)Oc3ccc(C)cn3)n2)nc1 |  | -13.6% |
| O=C(O)CCC(=O)N1CCN(c2ccccn2)CC1 |  | 15.9% |
| COc1cc(/C=C/C(=O)N2CCN(CC(O)COc3ccccc3)CC2)cc(OC)c1OC (stereo not given) |  | 3.55% |
| O=C1C[C@@H](O)[C@@H](O)[C@H]2[C@@H]3C(=O)N(C4CCCCC4)C(=O)[C@@H]3CC[C@H]12 |  | 4% [at 11.4 µM] and -9.85% [at 11.4 µM] and 5.4% [at 11.4 µM] |
| CC(C)OC(=O)CC12CN(C)CC(CC(=O)OC(C)C)(CN(C)C1)C2=O |  | -15.3% |
| Cc1ccccc1CSc1nnc(-c2cccs2)n1Cc1ccco1 | 4.47 µM (active) |  |
| Cc1ccc(-n2cnc(=O)c3cccnc32)cc1 |  | -11.7% |
| CCOC(=O)c1c(NC(=O)c2ccc(N3CCOCC3)c([N+](=O)[O-])c2)sc(C)c1C |  | 2.45% |
| CC(=O)OC[C@@H]1O[C@H](C/C=N\O[C@@H](C)c2cn([C@H]3COC[C@H]3O)nn2)C=C[C@@H]1OC(C)=O |  | -4.99% [at 11.4 µM] |
| C/C(=C\c1ccco1)C1C(C#N)=C(N)Oc2n[nH]c(-c3ccccc3)c21 (stereo not given) | 0.2 µM (active) |  |
| CN1CCN(C2=Cc3ccccc3Oc3ccc(Cl)cc32)CC1 | 20 µM (active) |  |
| COc1ccc(C(=O)NC(=S)NCc2ccccc2)cc1 | 3.16 µM (active) |  |
| CCNS(=O)(=O)c1ccc(NC(=O)c2cc(C(F)(F)F)nn2C)cc1 |  | -22.7% |
| Cc1cc(NC(=O)COC(=O)c2ccc(NS(=O)(=O)c3ccc(C)c(C)c3)cc2)no1 |  | -13% |
| OC[C@H]1NC[C@H](O)[C@@H](O)[C@H]1O |  | -2.04% |
| O=C(Nc1ccccc1C(=O)Nc1ccc2c(c1)OCO2)c1ccco1 | 8.91 µM (active) |  |
| O=C(CSC1=NCCS1)N1CCN(c2ccc(Cl)cc2)CC1 | 14.1 µM (active) |  |
| CC(=O)Nc1ccc(N2C(=O)CSC2c2c(F)cccc2Cl)cc1 (stereo not given) |  | -0.57% |
| Cc1ccccc1S(=O)(=O)Oc1ccccc1C(=O)Oc1ccccc1 | 3.55 µM (active) |  |
| O=C1CSC2(CCN(CCCN3c4ccccc4Sc4ccc(Cl)cc43)CC2)N1 | 3.16 µM (active) |  |
